Data taken from PubChem BioAssay (Tox21).
Values joined by “and” are separate entries in the source; they are usually repeats but may differ in a detail not shown here. Identical values can stand only once. Inconclusive results are not listed. Some structures have more than one record in an assay (separate samples or runs), and their calls can disagree. Active and inactive are the calls of the source. Unless noted, calls come from the whole dose curve; as a rule, active = well fitted curve in the direction sought with a large enough effect in the repeat runs; inconclusive = weak or mixed curves; inactive = no such curve, though single readings can be large; an effect the other way counts as inactive or inconclusive.

Key:
[1] = qHTS assay for small molecule agonists of the p53 signaling pathway (AID 651631; calls by dose curve; note: nearly all actives have a fitted effect of over 15% in size)
Summary of the method: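 Agonist mode screen using a stably integrated beta-lactamase gene under p53 response elements in HCT-116 cells. Compound exposure lasts 16 h at 37 °C; fluorescence intensity is measured following 2 h FRET substrate loading.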

[2] = qHTS assay for small molecules that induce genotoxicity in human embryonic kidney cells expressing luciferase-tagged ATAD5 (AID 651632); note: nearly all actives have a fitted effect of over 15% in size
Summary of the method: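 Test compounds were delivered by pin tool onto HEK293T reporter cells (2,000/well) expressing ATAD5 fused to luciferase. After 16 hr at 37C, 5% CO2, Amplite was added for 30 min at room temperature and luminescence was measured.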

[3] = qHTS assay for small molecule agonists of the p53 signaling pathway - cell viability (AID 651633; calls by dose curve;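 note: p53RE-bla HCT reporter cells with a stable beta-lactamase p53 reporter; series mostly up to about 83 µM; nearly all actives have a fitted effect of over 30% in size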)
Summary of the method: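 p53RE-bla cells were treated with compound for 16 hours at 37 C. Cytotoxicity was then measured as CellTiter-Glo luminescence after 30 min at room temperature.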

[4] = qHTS assay for small molecules that induce genotoxicity in human embryonic kidney cells expressing luciferase-tagged ATAD5 - cell viability (AID 651634; calls by dose curve; note: nearly all actives have a fitted effect of over 25% in size)
Summary of the method: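 Quantitative high-throughput format. HEK293T cells expressing ATAD5 fused to luciferase were plated at 2,000 cells/well and treated 15.5 hr with compound versus DMSO. Viability was determined by fluorescent live-cell protease substrate, 30 min at 37C.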

[5] = qHTS assay for small molecule disruptors of the mitochondrial membrane potential - cell viability (AID 720634; calls by dose curve;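 note: human HepG2 liver cancer cells; series mostly up to about 83 µM; nearly all actives have a fitted effect of over 20% in size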)
Summary of the method: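 Same-well counter-screen: following the MMP dye addition, CellTiter-Glo was added to 1 hr compound-treated HepG2 cells and luminescence read after 30 min at room temperature.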

[6] = qHTS assay to test for compound auto fluorescence at 590 nm (red) in HepG2 cells (AID 720674)
Summary of the method: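 HepG2 cells, 2,000 per well in MEM with 10% FBS, attached overnight at 37 C, then got 23 nL compound or DMSO. After 1 hr at 37 C, 5% CO2, red fluorescence was read at 540/590 nm against Rose Bengal sodium as reference.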

[7] = qHTS assay to test for compound auto fluorescence at 535 nm (green) in HepG2 cells (AID 720675)
[8] = qHTS assay to test for compound auto fluorescence at 460 nm (blue) in HEK293 cells (AID 720678)
Summary of the method: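 After cell attachment (4-5 hr, 37C), compounds were pinned onto HEK293 monolayers in 10% dialyzed FBS medium. The blue channel (405/460 nm) was read following overnight culture. Equivalency was calculated against triamterene.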

[9] = qHTS assay to test for compound auto fluorescence at 590 nm (red) in HEK293 cells (AID 720679)
Summary of the method: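 Plates of HEK293 cells (10% dialyzed FBS) are treated with 23 nL compound or DMSO vehicle after a 4-5 hr attachment period, incubated overnight at 37C, and read for red fluorescence at 540/590nm.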

[10] = qHTS assay to test for compound auto fluorescence at 535 nm (green) in HEK293 cells (AID 720680)
[11] = qHTS assay to test for compound auto fluorescence at 460 nm (blue) in HEK293 cell free culture (AID 720681)
Summary of the method: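 Compounds were added to cell-free DMEM with 10% FBS and fluorescence read directly. The blue channel used 405 nm excitation and 460 nm emission, with triamterene as the reference fluorophore.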

[12] = qHTS assay to test for compound auto fluorescence at 535 nm (green) in HEK293 cell free culture (AID 720682)
Summary of the method: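 No cells present: wells hold DMEM supplemented with 10% FBS, into which compound or vehicle is pinned. Green emission is then recorded (485 nm excitation, 535 nm emission) and scaled to fluorescein.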

[13] = qHTS assay to test for compound auto fluorescence at 590 nm (red) in HEK293 cell free culture (AID 720683)
Summary of the method: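 Cell-free wells of DMEM with 10% FBS received compound, and intrinsic fluorescence was read at excitation/emission 540/590 nm. Values expressed as equivalence to Rose Bengal sodium.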

[14] = qHTS assay to test for compound auto fluorescence at 590 nm (red) in HepG2 cell free culture (AID 720684)
Summary of the method: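 Rose Bengal sodium served as the reference for red signal. Test compounds were dispensed into serum-containing MEM (10% FBS) without cells, and plates were read at 540/590 nm.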

[15] = qHTS assay to test for compound auto fluorescence at 460 nm (blue) in HepG2 cell free culture (AID 720685)
Summary of the method: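 Cell-free plates of MEM plus 10% FBS received 23 nL compound or DMSO vehicle; blue-channel (405/460 nm) intensity scored against triamterene as reference fluorophore.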

[16] = qHTS assay to test for compound auto fluorescence at 535 nm (green) in HepG2 cell free culture (AID 720686)
[17] = qHTS assay to test for compound auto fluorescence at 460 nm (blue) in HepG2 cells (AID 720687)
Summary of the method: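 HepG2 cells in MEM with 10% FBS, attached overnight at 37 C, were exposed to compound or DMSO for 1 hr at 37 C, 5% CO2. Blue fluorescence was read at 405/460 nm, with triamterene as reference fluorophore.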

[18] = qHTS assay for small molecule disruptors of the mitochondrial membrane potential (AID 720635); note: potency is the fitted concentration of half-maximal effect
Summary of the method: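 HepG2 cells exposed to compound 1 hr at 37C, then Mito-MPS dye 30 min. Ratio read of aggregate (540/590 nm) versus monomer (490/535 nm) fluorescence.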

[19] = molecular target: Glucocorticoid receptor (Homo sapiens) (UniProt P04150); test: qHTS assay to identify small molecule agonists of the glucocorticoid receptor (GR) signaling pathway (AID 720691; active = well fitted activation curve with a large enough effect in the signal ratio in the repeat runs, not every such curve was filed as active; the % refers to the signal ratio)
Chain of Glucocorticoid receptor (Homo sapiens) (P04150 whole entry, looked up): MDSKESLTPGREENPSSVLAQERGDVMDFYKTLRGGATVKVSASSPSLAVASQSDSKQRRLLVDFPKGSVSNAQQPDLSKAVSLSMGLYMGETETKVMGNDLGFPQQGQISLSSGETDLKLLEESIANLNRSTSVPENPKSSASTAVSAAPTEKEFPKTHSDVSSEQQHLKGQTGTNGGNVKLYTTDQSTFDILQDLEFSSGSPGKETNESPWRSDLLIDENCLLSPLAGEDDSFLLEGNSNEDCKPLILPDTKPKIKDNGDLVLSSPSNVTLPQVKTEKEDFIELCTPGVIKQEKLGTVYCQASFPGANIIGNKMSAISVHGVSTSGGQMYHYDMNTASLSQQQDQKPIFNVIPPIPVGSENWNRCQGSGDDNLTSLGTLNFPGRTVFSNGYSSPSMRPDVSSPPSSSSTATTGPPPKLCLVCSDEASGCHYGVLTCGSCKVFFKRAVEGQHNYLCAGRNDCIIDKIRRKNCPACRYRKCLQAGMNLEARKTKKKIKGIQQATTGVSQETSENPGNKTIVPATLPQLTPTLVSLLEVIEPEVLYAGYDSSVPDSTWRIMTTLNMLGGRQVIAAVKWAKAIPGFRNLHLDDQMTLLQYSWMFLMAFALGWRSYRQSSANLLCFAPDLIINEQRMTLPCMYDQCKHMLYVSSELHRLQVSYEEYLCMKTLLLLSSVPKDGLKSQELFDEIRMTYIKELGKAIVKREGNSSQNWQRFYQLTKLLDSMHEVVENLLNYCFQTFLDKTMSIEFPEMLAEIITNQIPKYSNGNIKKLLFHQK
Summary of the method: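 A HeLa cervical cancer line expressing GR and a glucocorticoid response element-driven beta-lactamase gene is treated with compounds for 18 h; LiveBLAzer B/G FRET substrate is then applied and fluorescence read.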

[20] = molecular target: Glucocorticoid receptor (Homo sapiens) (UniProt P04150); test: qHTS assay to identify small molecule antagonists of the glucocorticoid receptor (GR) signaling pathway (AID 720692; active = well fitted inhibition curve with a large enough effect in the signal ratio in the repeat runs, not every such curve was filed as active; the % refers to the signal ratio)
Summary of the method: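 GRE-bla HeLa line, dex-stimulated (5 nM final). Compound exposure 18 h, 37 C. Beta-lactamase FRET read after 2 h RT substrate.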
% is set by controls: 0 for no effect and ±100 for the full control effect.

NC(=S)C(N)=S
inactive: Potency [1] | Potency [2] | Potency [3] | Potency [4] | Potency [5] | outcome [6] | outcome [7] | outcome [8] | outcome [9] | outcome [10] | outcome [11] | outcome [12] | outcome [13] | outcome [14] | outcome [15] | outcome [16] | outcome [17]

Cc1cc(C)c(C(=O)P(=O)(C(=O)c2c(C)cc(C)cc2C)c2ccccc2)c(C)c1
inactive: Potency [1] | Potency [2] | Potency [3] | Potency [4] | Potency [5] | Potency [18] | outcome [6] | outcome [7] | outcome [8] | outcome [9] | outcome [10] | outcome [11] | outcome [12] | outcome [14] | outcome [15] | outcome [16] | outcome [17] | outcome [19] | Potency [20]

COC(C)(C)C
inactive: Potency [1] | Potency [2] | Potency [3] | Potency [4] | Potency [5] | outcome [6] | outcome [7] | outcome [8] | outcome [9] | outcome [10] | outcome [11] | outcome [12] | outcome [13] | outcome [14] | outcome [15] | outcome [16]

CCCSC(=O)Cl
inactive: Potency [1] | Potency [2] | Potency [3] | Potency [4] | Potency [5] | Potency [18] | outcome [6] | outcome [7] | outcome [8] | outcome [9] | outcome [10] | outcome [11] | outcome [12] | outcome [13] | outcome [14] | outcome [15] | outcome [16] | outcome [17] | outcome [19] | Potency [20]

ClC(Cl)(Cl)C(Cl)(Cl)Cl
inactive: Potency [1] | Potency [2] | Potency [3] | Potency [4] | Potency [5] | Potency [18] | outcome [6] | outcome [7] | outcome [8] | outcome [9] | outcome [10] | outcome [11] | outcome [12] | outcome [14] | outcome [15] | outcome [16] | outcome [17] | Potency [20]

OC(c1ccccc1)(c1ccccc1)C1CCNCC1
inactive: Potency [1] | Potency [2] | Potency [3] | Potency [4] | Potency [5] | Potency [18] | fluorescence, relative to Rose Bengal [6] 0.0965% [at 18.6 µM] | fluorescence, % of fluorescein control [7] 0.0225% [at 18.6 µM] | fluorescence, % of triamterene [8] -0.0368% [at 18.6 µM] | fluorescence, % of fluorescent control [9] -0.0312% [at 18.6 µM] | fluorescence, % of fluorescein [10] 0.0137% [at 18.6 µM] | fluorescence, % of fluorescent control [11] 0.0014% [at 18.6 µM] | activity change [12] 0.0163% [at 18.6 µM] | fluorescence, % of fluorescent control [13] 0.068% [at 18.6 µM] | fluorescence, % of Rose Bengal [14] -0.191% [at 18.6 µM] | fluorescence, % of fluorescent control [15] -0.0381% [at 18.6 µM] | fluorescence, % of fluorescein control [16] -0.0573% [at 18.6 µM] | fluorescence, % of fluorescent control [17] 0.186% [at 18.6 µM] | outcome [19]

CCOC(=O)/C=C(C)/C=C/C[C@@H](C)CCCC(C)C
inactive and 54.5 µM (active): Potency [18]
inactive: Potency [1] | Potency [2] | Potency [3] | Potency [4] | Potency [5] | outcome [6] | outcome [7] | outcome [8] | outcome [9] | outcome [10] | outcome [11] | outcome [13] | outcome [14] | outcome [15] | outcome [16] | outcome [17] | outcome [19]

CC1(C)CON(Cc2ccccc2Cl)C1=O
inactive: Potency [1] | Potency [2] | Potency [3] | Potency [4] | Potency [5] | Potency [18] | outcome [6] | outcome [7] | outcome [8] | outcome [9] | outcome [10] | outcome [11] | outcome [14] | outcome [15] | outcome [16] | outcome [17]

O=C(CCCN1CCC(n2c(=O)[nH]c3ccccc32)CC1)c1ccc(F)cc1
inactive: Potency [1] | Potency [2] | Potency [3] | Potency [4] | Potency [5] | Potency [18] | fluorescence, relative to Rose Bengal [6] -0.608% [at 18.6 µM] | fluorescence, % of fluorescein control [7] 0.0365% [at 18.6 µM] | fluorescence, % of triamterene [8] 0.114% [at 18.6 µM] | fluorescence, % of fluorescent control [9] 0.426% [at 18.6 µM] | fluorescence, % of fluorescein [10] 0.0703% [at 18.6 µM] | fluorescence, % of fluorescent control [11] 0.0625% [at 18.6 µM] | activity change [12] -0.0154% [at 18.6 µM] | fluorescence, % of Rose Bengal [14] 0.463% [at 18.6 µM] | fluorescence, % of fluorescent control [15] -0.0144% [at 18.6 µM] | fluorescence, % of fluorescein control [16] 0.027% [at 18.6 µM] | fluorescence, % of fluorescent control [17] 0.0395% [at 18.6 µM] | outcome [19] | Potency [20]

CCCCP(CCCC)CCCC
inactive: Potency [1] | Potency [2] | Potency [3] | Potency [4] | Potency [5] | outcome [6] | outcome [7] | outcome [8] | outcome [9] | outcome [10] | outcome [11] | outcome [12] | outcome [13] | outcome [14] | outcome [15] | outcome [16] | outcome [17]

CSc1nc(N=[N+]=[N-])nc(NC(C)C)n1
inactive: Potency [1] | Potency [2] | Potency [3] | Potency [4] | Potency [5] | Potency [18] | outcome [6] | outcome [7] | outcome [8] | outcome [9] | outcome [10] | outcome [11] | outcome [12] | outcome [15] | outcome [16] | outcome [17]

NC(=O)c1cc([N+](=O)[O-])cc([N+](=O)[O-])c1
inactive: Potency [1] | Potency [2] | Potency [3] | Potency [4] | Potency [5] | Potency [18] | outcome [6] | outcome [7] | outcome [8] | outcome [9] | outcome [10] | outcome [11] | outcome [12] | outcome [13] | outcome [14] | outcome [15] | outcome [16] | outcome [17]

O=C1c2ccccc2C(=O)c2ccccc21
inactive: Potency [1] | Potency [2] | Potency [3] | Potency [4] | Potency [5] | outcome [6] | outcome [7] | outcome [8] | outcome [9] | outcome [10] | outcome [11] | outcome [12] | outcome [13] | outcome [14] | outcome [15] | outcome [16] | outcome [17]

CC1CCCCC1NC(=O)Nc1ccccc1 (stereo unspecified)
active: Potency [18] 21.7 µM
inactive: Potency [1] | Potency [2] | Potency [3] | Potency [4] | Potency [5] | outcome [6] | outcome [7] | outcome [8] | outcome [9] | outcome [10] | outcome [11] | outcome [12] | outcome [13] | outcome [15] | outcome [16] | outcome [17] | outcome [19] | Potency [20]

CC1=NNC(=O)N(/N=C/c2cccnc2)C1
inactive: Potency [1] | Potency [2] | Potency [3] | Potency [4] | Potency [5] | outcome [6] | outcome [7] | outcome [8] | outcome [9] | outcome [10] | outcome [11] | outcome [12] | outcome [13] | outcome [14] | outcome [15] | outcome [16] | outcome [17]
